# Measurements taken from PubChem BioAssay (Tox21).
# Several values for one entry are separate records, joined by “and”; a condition that tells them apart may be missing. Identical values can stand only once. Unmarked numbers belong to inactive results. Inconclusive results are not listed. A call without a number means that no potency is given here. Activity calls are given as the source filed them. Unless noted, calls come from the whole dose curve; as a rule, active = well fitted curve in the direction sought with a large enough effect in the repeat runs; inconclusive = weak or mixed curves; inactive = no such curve, though single readings can be large; an effect the other way counts as inactive or inconclusive.
# Tests used:
# [1] = qHTS RealTime-Glo MT Cell Viability Assay in HepG2 cells - 24 hour (AID 1224867); note: nearly all actives have a fitted effect of over 50% in size
# Summary of the method: (§1)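 Compound treatment began 5 h after plating HepG2 cells (600/well) with NanoLuc luciferase and prosubstrate. Plates stayed at 37 C for 40 h; luminescence was captured at six time points, 0 h through 40 h.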
# [2] = qHTS RealTime-Glo MT Cell Viability Assay in HEK293 cells - 32 hour (AID 1224868); note: nearly all actives have a fitted effect of over 50% in size; note: potency is the fitted concentration of half-maximal effect
# Summary of the method: (§2)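 Quantitative high-throughput screen of the Tox21 10K library in HEK293: cells and RealTime-Glo reagents plated together, compound added at 5 h, luminescence monitored through 40 h at 37 C.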
# [3] = A CellTox Green Cytotoxicity Assay to monitor cytotoxicity in HEK293 cells - 0 hour (AID 1224869); note: nearly all actives have a fitted effect of over 50% in size
# Summary of the method: (§3)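 Read-out: fluorescence of a cell-impermeant cyanine dye staining DNA of dead cells, proportional to cytotoxicity. HEK293, 600 cells/well with reagent, compound (23 nL DMSO) added after 5 h; reads at 0, 8, 16, 24, 32, 40 h.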
# [4] = qHTS RealTime-Glo MT Cell Viability Assay in HepG2 cells - 40 hour (AID 1224870); note: nearly all actives have a fitted effect of over 50% in size
# Summary of the method: (§4)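 HepG2 cells (600/well) mixed with RealTime-Glo MT reagent, settled 5 h at 37 C/5% CO2 before compound addition. Nonlytic NanoLuc luminescence from viable-cell prosubstrate reduction read repeatedly during 40 h treatment at 37 C.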
# [5] = A CellTox Green Cytotoxicity Assay to monitor cytotoxicity in HEK293 cells - 40 hour (AID 1224871); note: nearly all actives have a fitted effect of over 45% in size
# Summary of the method: as §3
# [6] = qHTS RealTime-Glo MT Cell Viability Assay in HEK293 cells - 16 hour (AID 1224872)
# Summary of the method: as §2
# [7] = qHTS RealTime-Glo MT Cell Viability Assay in HepG2 cells - 8 hour (AID 1224873); note: nearly all actives have a fitted effect of over 55% in size
# Summary of the method: as §4
# [8] = qHTS RealTime-Glo MT Cell Viability Assay in HEK293 cells - 40 hour (AID 1224874); conditions: RealTime-Glo luminescence; max response: active compounds read low; note: nearly all actives have a fitted effect of over 50% in size; note: potency is the fitted concentration of half-maximal effect
# Summary of the method: (§5)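 Luminescence readout at each listed time point; HEK293, 600 cells/well, RealTime-Glo MT reagent added with cells; compounds pinned (23 nL in DMSO) after 5 h at 37 C; continuous culture at 37 C.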
# [9] = A CellTox Green Cytotoxicity Assay to monitor cytotoxicity in HEK293 cells - 24 hour (AID 1224875); note: nearly all actives have a fitted effect of over 45% in size
# Summary of the method: as §3
# [10] = A CellTox Green Cytotoxicity Assay to monitor cytotoxicity in HepG2 cells - 16 hour (AID 1224876); note: nearly all actives have a fitted effect of over 45% in size
# Summary of the method: (§6)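 HepG2, 600 cells/well premixed w/ CellTox Green; 5 h settle, 37 C/5% CO2; pintool cpd add (DMSO); 37 C, 40 h; fluorescence read at 0, 8, 16, 24, 32, 40 h.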
# [11] = qHTS RealTime-Glo MT Cell Viability Assay in HepG2 cells - 32 hour (AID 1224877); note: nearly all actives have a fitted effect of over 55% in size
# Summary of the method: as §1
# [12] = A CellTox Green Cytotoxicity Assay to monitor cytotoxicity in HepG2 cells - 24 hour (AID 1224878); note: nearly all actives have a fitted effect of over 45% in size
# Summary of the method: as §6
# [13] = A CellTox Green Cytotoxicity Assay to monitor cytotoxicity in HepG2 cells - 40 hour (AID 1224879); note: nearly all actives have a fitted effect of over 40% in size
# Summary of the method: as §6
# [14] = qHTS RealTime-Glo MT Cell Viability Assay in HEK293 cells - 0 hour (AID 1224880)
# Summary of the method: as §5
# [15] = A CellTox Green Cytotoxicity Assay to monitor cytotoxicity in HEK293 cells - 32 hour (AID 1224881); note: nearly all actives have a fitted effect of over 40% in size
# Summary of the method: as §3
# [16] = A CellTox Green Cytotoxicity Assay to monitor cytotoxicity in HepG2 cells - 0 hour (AID 1224882); note: nearly all actives have a fitted effect of over 35% in size
# Summary of the method: as §6
# [17] = A CellTox Green Cytotoxicity Assay to monitor cytotoxicity in HepG2 cells - 32 hour (AID 1224883); note: nearly all actives have a fitted effect of over 50% in size
# Summary of the method: as §6
# [18] = qHTS assay to identify small molecule antagonists of the estrogen related receptor (ERR) signaling pathway from Tox21 library (AID 1224848); note: nearly all actives have a fitted effect of over 50% in size; note: potency is the fitted concentration of half-maximal effect
# Summary of the method: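 Compounds dissolved in DMSO are pin-transferred onto ERR reporter cells (2,000 per well) that have settled for 6 h at 37 C. Plates then incubate 18 h at 37 C before ONE-Glo luciferase reagent and a luminescence read 30 min later.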
# [19] = qHTS assay to identify small molecule agonists of the estrogen related receptor (ERR) signaling pathway from Tox21 library (AID 1224849; calls by dose curve; note: nearly all actives have a fitted effect of over 15% in size); conditions: ERR reporter cell line, ONE-Glo luciferase, 18 h; at 92.4 µM (top of the series)
# Summary of the method: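 Luminescence readout (ONE-Glo, 30 min RT) after 18 h compound exposure at 37 C of NTP-supplied ERR reporter cells; cells were plated 6 h before compound addition by pin tool.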
smiles,measurement,setting,value
Cc1ccc([N+](=O)[O-])cc1C,outcome,[1],inactive
same,Potency,[2],inactive
same,Potency,[3],inactive
same,outcome,[4],inactive
same,Potency,[5],inactive
same,outcome,[6],inactive
same,outcome,[7],inactive
same,max response,[8],-0.25% and 2.38%
same,Potency,[9],inactive
same,Potency,[10],inactive
same,outcome,[11],inactive
same,Potency,[12],inactive
same,Potency,[13],inactive
same,outcome,[14],inactive
same,Potency,[15],inactive
same,Potency,[16],inactive
same,Potency,[17],inactive
CCOC(=O)c1ccccc1C(=O)OCC,Potency,[18],inactive
same,"activity change, positive = activation",[19],2.2% and 2.35%
same,outcome,[1],inactive
same,Potency,[2],inactive
same,Potency,[3],inactive
same,outcome,[4],inactive
same,Potency,[5],inactive
same,outcome,[6],inactive
same,outcome,[7],inactive
same,max response,[8],0.767% and 3.18%
same,Potency,[9],inactive
same,Potency,[10],inactive
same,outcome,[11],inactive
same,Potency,[12],inactive
same,Potency,[13],inactive
same,outcome,[14],inactive
same,Potency,[15],inactive
same,Potency,[16],inactive
same,Potency,[17],inactive
Clc1ccc(Cl)cc1,outcome,[1],inactive
same,Potency,[2],inactive
same,Potency,[3],inactive
same,outcome,[4],inactive
same,Potency,[5],inactive
same,outcome,[6],inactive
same,outcome,[7],inactive
same,max response,[8],6.61% and 0.839%
same,Potency,[9],inactive
same,Potency,[10],inactive
same,outcome,[11],inactive
same,Potency,[12],inactive
same,Potency,[13],inactive
same,outcome,[14],inactive
same,Potency,[15],inactive
same,Potency,[16],inactive
same,Potency,[17],inactive
COC(=O)NC(=S)Nc1ccccc1NC(=S)NC(=O)OC,outcome,[1],inactive
same,Potency,[2],inactive
same,Potency,[3],inactive
same,outcome,[4],inactive
same,Potency,[5],inactive
same,outcome,[6],inactive
same,outcome,[7],inactive
same,Potency,[9],inactive
same,Potency,[10],inactive
same,outcome,[11],inactive
same,Potency,[12],inactive
same,Potency,[13],inactive
same,outcome,[14],inactive
same,Potency,[15],inactive
same,Potency,[16],inactive
CC(C)NC(=O)N1CC(=O)N(c2cc(Cl)cc(Cl)c2)C1=O,Potency,[18],inactive
same,"activity change, positive = activation",[19],-27.3% and -5.72%
same,outcome,[1],inactive
same,Potency,[3],inactive
same,outcome,[4],inactive
same,Potency,[5],inactive
same,outcome,[6],inactive
same,outcome,[7],inactive
same,Potency,[9],inactive
same,Potency,[10],inactive
same,outcome,[11],inactive
same,Potency,[12],inactive
same,Potency,[13],inactive
same,outcome,[14],inactive
same,Potency,[15],inactive
same,Potency,[16],inactive
same,Potency,[17],inactive
Cn1cc(-c2ccccc2)c(=O)c(-c2cccc(C(F)(F)F)c2)c1,Potency,[18],inactive
same,"activity change, positive = activation",[19],-9.79% and -18.6%
same,outcome,[1],inactive
same,Potency,[2],inactive
same,Potency,[3],inactive
same,outcome,[4],inactive
same,Potency,[5],inactive
same,outcome,[6],inactive
same,outcome,[7],inactive
same,Potency,[9],inactive
same,Potency,[10],inactive
same,outcome,[11],inactive
same,Potency,[12],inactive
same,Potency,[13],inactive
same,outcome,[14],inactive
same,Potency,[15],inactive
same,Potency,[16],inactive
same,Potency,[17],inactive
CCCCN(CCCC)SN(C)C(=O)Oc1cccc2c1OC(C)(C)C2,outcome,[1],inactive
same,Potency,[3],inactive
same,outcome,[4],inactive
same,Potency,[5],inactive
same,outcome,[7],inactive
same,max response,[8],-26.5%
same,Potency,[9],inactive
same,Potency,[10],inactive
same,outcome,[11],inactive
same,Potency,[12],inactive
same,Potency,[13],inactive
same,outcome,[14],inactive
same,Potency,[15],inactive
same,Potency,[16],inactive
same,Potency,[17],inactive
CC(Br)C(=O)O (configuration not stated),outcome,[1],inactive
same,Potency,[2],inactive
same,Potency,[3],inactive
same,outcome,[4],inactive
same,Potency,[5],inactive
same,outcome,[6],inactive
same,outcome,[7],inactive
same,max response,[8],0.901% and -24.8%
same,Potency,[9],inactive
same,Potency,[10],inactive
same,outcome,[11],inactive
same,Potency,[12],inactive
same,Potency,[13],inactive
same,outcome,[14],inactive
same,Potency,[15],inactive
same,Potency,[16],inactive
Cc1cc(Cl)ccc1O,outcome,[1],inactive
same,Potency,[2],inactive
same,Potency,[3],inactive
same,outcome,[4],inactive
same,Potency,[5],inactive
same,outcome,[6],inactive
same,outcome,[7],inactive
same,max response,[8],4.2% and 2.39%
same,Potency,[9],inactive
same,Potency,[10],inactive
same,outcome,[11],inactive
same,Potency,[12],inactive
same,Potency,[13],inactive
same,outcome,[14],inactive
same,Potency,[15],inactive
same,Potency,[16],inactive
CCN(CC)c1ccccc1,outcome,[1],inactive
same,Potency,[2],inactive
same,Potency,[3],inactive
same,outcome,[4],inactive
same,Potency,[5],inactive
same,outcome,[6],inactive
same,outcome,[7],inactive
same,max response,[8],8.36% and 18.4%
same,Potency,[9],inactive
same,Potency,[10],inactive
same,outcome,[11],inactive
same,Potency,[12],inactive
same,Potency,[13],inactive
same,outcome,[14],inactive
same,Potency,[15],inactive
same,Potency,[16],inactive
CC(C)(C)C(O)(CCc1ccc(Cl)cc1)Cn1cncn1 (configuration not stated),Potency,[18],61.9 µM (active) and 61.1 µM (active)
same,"activity change, positive = activation",[19],-48.6% and -40.4%
same,outcome,[1],inactive
same,Potency,[2],49.6 µM (active) and 49 µM (active)
same,Potency,[3],inactive
same,outcome,[4],inactive
same,Potency,[5],inactive
same,outcome,[7],inactive
same,Potency,[8],44.2 µM (active) and 54.9 µM (active)
same,Potency,[9],inactive
same,Potency,[10],inactive
same,outcome,[11],inactive
same,outcome,[14],inactive
same,Potency,[15],inactive
same,Potency,[16],inactive
C#CC(C)(C)NC(=O)c1cc(Cl)cc(Cl)c1,outcome,[1],inactive
same,Potency,[2],inactive
same,Potency,[3],inactive
same,outcome,[4],inactive
same,Potency,[5],inactive
same,outcome,[6],inactive
same,outcome,[7],inactive
same,max response,[8],-9.66%
same,Potency,[9],inactive
same,Potency,[10],inactive
same,outcome,[11],inactive
same,Potency,[12],inactive
same,Potency,[13],inactive
same,outcome,[14],inactive
same,Potency,[15],inactive
same,Potency,[16],inactive
same,Potency,[17],inactive
C1CC2OC2CC1C1CO1 (configuration not stated),outcome,[1],inactive
same,Potency,[2],inactive
same,Potency,[3],inactive
same,outcome,[4],inactive
same,Potency,[5],inactive
same,outcome,[6],inactive
same,outcome,[7],inactive
same,max response,[8],9.84%
same,Potency,[9],inactive
same,Potency,[10],inactive
same,outcome,[11],inactive
same,Potency,[12],inactive
same,Potency,[13],inactive
same,outcome,[14],inactive
same,Potency,[15],inactive
same,Potency,[16],inactive
same,Potency,[17],inactive
C=C(C)CCl,outcome,[1],inactive
same,Potency,[2],inactive
same,Potency,[3],inactive
same,outcome,[4],inactive
same,Potency,[5],inactive
same,"activity change, negative = cytotoxicity",[6],7.57% [at 6.97 µM]
same,outcome,[7],inactive
same,max response,[8],0.792% and 2.61%
same,Potency,[9],inactive
same,Potency,[10],inactive
same,outcome,[11],inactive
same,Potency,[12],inactive
same,Potency,[13],inactive
same,outcome,[14],inactive
same,Potency,[15],inactive
same,Potency,[16],inactive
same,Potency,[17],inactive
